In general, AC50 refers to the midpoint of the concentration-response curve, whichever way the signal moves.

Outcome and AC50 data for six molecules are collected here from PubChem BioAssay (EPA / NIEHS).

Values joined by “and” are separate entries in the source; they are usually repeats but may differ in a detail not shown here. Equal values may be shown once. Inconclusive results are not listed. The source holds several records for some structures; these can differ, active in one and inactive in another. Active and inactive are the calls of the source. Rule for the calls, unless noted: active = hit-call score of the fitted dose curve at least 0.9, where 1 is the maximum; inactive = score below 0.9.

Assay [1] can be described thus: BSK_4H_Eotaxin3: BioMAP Diversity Plus: 4H Assay for Eotaxin 3 Biomarker Activity (AID 2283000).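 For Outcome: CCL26 protein level quantified by ELISA in parallel with SRB cytotoxicity check.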 To be noted: primary human endothelial cells (HUVEC); actives raise or lower the signal. Put shortly:
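ELISA quantitation of CCL26 (Eotaxin-3) protein from chemically dosed human vascular endothelial cells at 24 h; increases and decreases both scored relative to DMSO-treated baseline.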

Assay [2] has as its target human Peroxisome Proliferator-activated Receptor delta (PPARd), PPARD (gene 5467) (UniProt Q03181). The assay can be described thus: ATG_PPARd_TRANS: Attagene TRANS-FACTORIAL HepG2 Assay for human Peroxisome Proliferator-activated Receptor delta (PPARd) (AID 2283002; active = hit-call score of the fitted dose curve at least 0.9, where 1 is the maximum). A digest of the protocol:
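Cell-based TRANS reporter: HepG2, transient MRTU transfection, 24 h exposure. Readout = reporter mRNA (RT-PCR/CE, 6-FAM). Gain-of-signal fit vs DMSO control.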

Read-out in assay [3]: Intercellular Adhesion Molecule 1 (ICAM1), ICAM1 (gene 3383)
Description: BSK_3C_ICAM1: BioMAP Diversity Plus: 3C Assay for Intercellular Adhesion Molecule 1 (ICAM1) Biomarker Activity (AID 2283003). To be noted: primary human endothelial cells (HUVEC); actives raise or lower the signal. A digest of the protocol: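 ELISA readout of ICAM1 in human umbilical vein endothelial cells in the 3C system, taken 24 h post-dose. Gain or loss of signal versus DMSO was fitted in both directions, with SRB total-protein staining run in parallel.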

Assay [4] deals with human Retinoic Acid Receptor beta (RARb), RARB (gene 5915) (UniProt P10826). The assay can be described thus: ATG_RARb_TRANS: Attagene TRANS-FACTORIAL HepG2 Assay for human Retinoic Acid Receptor beta (AID 2283004; active = hit-call score of the fitted dose curve at least 0.9, where 1 is the maximum). A digest of the protocol:
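Fluorescent capillary-electrophoresis detection of GAL4-UAS reporter mRNA defines the endpoint, with induction over DMSO-treated wells scored as activity. Transiently transfected human hepatoma HepG2 cells expressing exogenous NR–Gal4 proteins are exposed to test chemicals for 24 h.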

Assay [5] has as its target Retinoic acid receptor alpha (Homo sapiens) (UniProt P10276). Description: ATG_RARa_TRANS: Attagene TRANS-FACTORIAL HepG2 Assay for human Retinoic Acid Receptor alpha (RARa) (AID 2283005; active = hit-call score of the fitted dose curve at least 0.9, where 1 is the maximum). A digest of the protocol:
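Reporter transcripts, measured by RT-PCR with fluorescent labeling and capillary electrophoresis after 24 h dosing, reflect activity of an exogenous human RARa–GAL4 fusion in transiently transfected HepG2. Fitted for increase relative to DMSO.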

A short description of assay [6]: BSK_3C_Proliferation: Cell Proliferation Assessment in the BioMAP Diversity Plus: 3C Assay (AID 2283006).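 For AC50: potency may reflect either rise or fall in cell number versus DMSO.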 To be noted: primary human endothelial cells (HUVEC). Put shortly: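 Proliferation as total protein: sulforhodamine B (0.1%) stain of TCA-fixed subconfluent human umbilical vein endothelial cells, absorbance 560 nm, 48 h after dosing. Activity fitted in both directions against DMSO baseline.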

Assay [7] concerns the target Nuclear receptor subfamily 1 group I member 2 (Homo sapiens) (UniProt O75469). Description: ATG_PXR_TRANS: Attagene TRANS-FACTORIAL HepG2 Assay for human Pregnane X Receptor (PXR) (AID 2283008; active = hit-call score of the fitted dose curve at least 0.9, where 1 is the maximum). A digest of the protocol:
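HepG2 transfected (FuGene 6) with GAL4-UAS reporter units + PXR-Gal4 chimera; dosed 24 h. Total RNA → oligo(dT) RT → PCR → 6-FAM primer extension → HpaI cut → CE. Gain-of-signal vs DMSO.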

The target of assay [8] is human Retinoic Acid Receptor gamma (RARg), RARG (gene 5916) (UniProt P13631). Description: ATG_RARg_TRANS: Attagene TRANS-FACTORIAL HepG2 Assay for human Retinoic Acid Receptor gamma (RARg) (AID 2283009; active = hit-call score of the fitted dose curve at least 0.9, where 1 is the maximum). Put shortly:
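Transactivation of exogenous RARg-Gal4 fusion measured as reporter transcript induction after 24 h in transfected HepG2 cells. RNA reverse-transcribed, amplified, fluorescently labeled and resolved by capillary electrophoresis; increase relative to DMSO.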

Assay [9] concerns the target human RAR-related Orphan Receptor beta (RORb), RORB (gene 6096) (UniProt Q92753). The assay can be described thus: ATG_RORb_TRANS: Attagene TRANS-FACTORIAL HepG2 Assay for human RAR-related Orphan Receptor beta (RORb) (AID 2283010; active = hit-call score of the fitted dose curve at least 0.9, where 1 is the maximum). Put shortly: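 Read-out is reporter mRNA induction, quantified by RT-PCR with fluorescent capillary electrophoresis, 24 h post-dose in transiently transfected HepG2 expressing exogenous NR-Gal4 chimera. Activity fitted upward versus DMSO.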

In assay [10] the target is human RAR-related Orphan Receptor gamma (RORg), RORC (gene 6097) (UniProt P51449). The assay can be described thus: ATG_RORg_TRANS: Attagene TRANS-FACTORIAL HepG2 Assay for human RAR-related Orphan Receptor gamma (RORg) (AID 2283011; active = hit-call score of the fitted dose curve at least 0.9, where 1 is the maximum). A digest of the protocol:
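Chimeric RORg-Gal4 transactivation in transfected HepG2; 24 h exposure; RT-PCR/capillary electrophoresis readout of reporter mRNA, DMSO baseline.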

Assay [11] concerns the target Retinoic acid receptor RXR-alpha (Homo sapiens) (UniProt P19793). The assay can be described thus: ATG_RXRa_TRANS: Attagene TRANS-FACTORIAL HepG2 Assay for human Retinoid X Receptor alpha (RXRa) (AID 2283012; active = hit-call score of the fitted dose curve at least 0.9, where 1 is the maximum). Put shortly: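 TRANS format reporting activity of exogenous RXRa-Gal4 chimera in transiently transfected HepG2, 24 h exposure. Reporter transcripts quantified by RT-PCR with capillary electrophoresis, with gain of signal scored relative to DMSO.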

Assay [12] addresses human Retinoid X Receptor beta (RXRb), RXRB (gene 6257) (UniProt P28702). Description: ATG_RXRb_TRANS: Attagene TRANS-FACTORIAL HepG2 Assay for human Retinoid X Receptor beta (RXRb) (AID 2283013; active = hit-call score of the fitted dose curve at least 0.9, where 1 is the maximum). Put shortly: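 Readout is reporter transcript induction after 24 h dosing. It is measured by RT-PCR of total RNA followed by fluorescent capillary electrophoresis. HepG2 liver cells carry transfected multiple reporter units driven by an exogenous RXRb-Gal4 fusion; activity is relative to DMSO.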

Read-out in assay [13]: E-selectin (Homo sapiens) (UniProt P16581)
The assay can be described thus: BSK_3C_Eselectin: BioMAP Diversity Plus: 3C Assay for Eselectin Biomarker Activity (AID 2283015).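 For Outcome: cell surface E-selectin protein quantified by ELISA 24 h after dosing.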 To be noted: primary human endothelial cells (HUVEC); actives raise or lower the signal. Put shortly: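 Endpoint derived by bidirectional fitting against DMSO vehicle; signal is ELISA-detected E-selectin from primary HUVEC at 24 h post-dosing, with parallel SRB staining (0.1% SRB, 560 nm) flagging cytotoxicity.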

Read-out in assay [14]: Interleukin-1 alpha (IL1a), IL1A (gene 3552)
Description: BSK_BE3C_IL1a: BioMAP Diversity Plus: BE3C Assay for Interleukin-1 alpha (IL1a) Biomarker Activity (AID 2283016). To be noted: primary human bronchial epithelial cells; actives raise or lower the signal. A digest of the protocol:
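IL-1a measured by ELISA after 24 h treatment of human primary bronchial epithelial cells, with gain or loss of signal fitted versus DMSO. Parallel cultures stained with SRB gauge overt cytotoxicity.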

Read-out in assay [15]: Monocyte Chemoattractant Protein-1 (MCP1), CCL2 (gene 6347)
The assay can be described thus: BSK_3C_MCP1: BioMAP Diversity Plus: 3C Assay for Monocyte Chemoattractant Protein-1 (MCP1) Biomarker Activity (AID 2283017). To be noted: primary human endothelial cells (HUVEC); actives raise or lower the signal. Put shortly: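 Using human vascular primary endothelium, researchers measured MCP-1 by ELISA 24 h after treatment, with DMSO serving as negative control for bidirectional fitting.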

Read-out in assay [16]: Monocyte Chemoattractant Protein-1 (MCP1), CCL2 (gene 6347)
Description: BSK_4H_MCP1: BioMAP Diversity Plus: 4H Assay for Monocyte Chemoattractant Protein-1 (MCP1) Biomarker Activity (AID 2283018). Particulars: primary human endothelial cells (HUVEC); actives raise or lower the signal. A digest of the protocol:
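ELISA of MCP-1 (CCL2) 24 h after chemical dosing of HUVEC in the BioMAP 4H system. Gain or loss versus DMSO fitted; parallel SRB staining (560 nm) tracked overt cytotoxicity.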

Read-out in assay [17]: Human Leukocyte Antigen - DR isotype (HLADR), HLA-DRA (gene 3122)
The assay can be described thus: BSK_3C_HLADR: BioMAP Diversity Plus: 3C Assay for Human Leukocyte Antigen - DR isotype (HLADR) Biomarker Activity (AID 2283019).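 For Outcome: ELISA of cell-surface HLA-DR on HUVEC 24 h after dosing.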 Particulars: primary human endothelial cells (HUVEC); actives raise or lower the signal. Put shortly: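 Compound added to primary HUVEC cultures, 24 h incubation, then HLA-DR determined by ELISA; endpoint derived by bidirectional fitting relative to DMSO negative control.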

Assay [18] deals with human Peroxisome Proliferator-activated Receptor alpha (PPARa), PPARA (gene 5465) (UniProt Q07869). The assay can be described thus: ATG_PPARa_TRANS: Attagene TRANS-FACTORIAL HepG2 Assay for human Peroxisome Proliferator-activated Receptor alpha (PPARa) (AID 2283001; active = hit-call score of the fitted dose curve at least 0.9, where 1 is the maximum;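 for AC50: potency for gain of reporter signal over DMSO so agonist or activator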). Put shortly: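 Reporter transcripts quantified by RT-PCR plus capillary electrophoresis after 24 h treatment, fitted upward relative to DMSO. Cells: human HepG2 transiently carrying multiple GAL4-UAS reporter units driven by NR-Gal4 chimeras.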
Chain of human Peroxisome Proliferator-activated Receptor alpha (PPARa), PPARA (gene 5465) (Q07869 whole entry, looked up, the tested form may be a part): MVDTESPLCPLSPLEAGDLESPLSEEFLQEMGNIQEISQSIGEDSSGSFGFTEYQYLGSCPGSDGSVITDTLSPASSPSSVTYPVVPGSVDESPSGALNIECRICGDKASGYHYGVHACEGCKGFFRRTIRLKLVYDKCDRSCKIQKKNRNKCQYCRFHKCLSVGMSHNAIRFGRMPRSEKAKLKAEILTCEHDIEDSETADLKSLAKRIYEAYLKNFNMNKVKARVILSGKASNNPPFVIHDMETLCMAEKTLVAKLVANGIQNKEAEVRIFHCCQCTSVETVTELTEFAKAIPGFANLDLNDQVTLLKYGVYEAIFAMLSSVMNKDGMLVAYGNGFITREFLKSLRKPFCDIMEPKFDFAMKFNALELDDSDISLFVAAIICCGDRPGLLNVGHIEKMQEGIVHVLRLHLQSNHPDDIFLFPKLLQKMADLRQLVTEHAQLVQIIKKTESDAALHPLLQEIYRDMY

Assay [19] has as its target Peroxisome proliferator-activated receptor gamma (Homo sapiens) (UniProt P37231). The assay can be described thus: ATG_PPARg_TRANS: Attagene TRANS-FACTORIAL HepG2 Assay for human Peroxisome Proliferator-activated Receptor-gamma (PPARg) (AID 2283007; active = hit-call score of the fitted dose curve at least 0.9, where 1 is the maximum). A digest of the protocol: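 HepG2 cells are transiently transfected with GAL4-UAS reporter units driven by chimeric NR-Gal4 fusions and dosed for 24 h. Reporter mRNA is quantified by RT-PCR, 6-FAM labelling, HpaI digestion and capillary electrophoresis. Induction is scored against DMSO.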

Assay [20] deals with human Thyroid Receptor alpha (THRa1), THRA (gene 7067) (UniProt P10827). The assay can be described thus: ATG_THRa1_TRANS: Attagene TRANS-FACTORIAL HepG2 Assay for human Thyroid Receptor alpha (THRa1) (AID 2283014; active = hit-call score of the fitted dose curve at least 0.9, where 1 is the maximum). Put shortly: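 Measured here is mRNA from a GAL4-UAS reporter in transfected HepG2 cells carrying a Gal4-fused receptor, 24 h post-dose. DMSO served as negative control and baseline.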

Chain of Retinoic acid receptor alpha (Homo sapiens) (P10276 whole entry, looked up, the tested form may be a part): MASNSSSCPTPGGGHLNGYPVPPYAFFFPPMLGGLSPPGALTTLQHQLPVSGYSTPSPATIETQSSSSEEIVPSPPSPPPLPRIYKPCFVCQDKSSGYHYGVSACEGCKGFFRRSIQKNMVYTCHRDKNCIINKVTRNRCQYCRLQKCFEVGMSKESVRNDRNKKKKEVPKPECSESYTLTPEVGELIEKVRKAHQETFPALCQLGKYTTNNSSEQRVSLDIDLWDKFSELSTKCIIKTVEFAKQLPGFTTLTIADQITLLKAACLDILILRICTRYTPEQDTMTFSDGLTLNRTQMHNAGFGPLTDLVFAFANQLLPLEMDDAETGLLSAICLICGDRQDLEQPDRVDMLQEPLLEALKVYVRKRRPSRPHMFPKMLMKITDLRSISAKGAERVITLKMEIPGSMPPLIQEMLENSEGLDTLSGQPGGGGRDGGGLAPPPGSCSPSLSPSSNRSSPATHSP
Chain of human RAR-related Orphan Receptor gamma (RORg), RORC (gene 6097) (P51449 whole entry, looked up, the tested form may be a part): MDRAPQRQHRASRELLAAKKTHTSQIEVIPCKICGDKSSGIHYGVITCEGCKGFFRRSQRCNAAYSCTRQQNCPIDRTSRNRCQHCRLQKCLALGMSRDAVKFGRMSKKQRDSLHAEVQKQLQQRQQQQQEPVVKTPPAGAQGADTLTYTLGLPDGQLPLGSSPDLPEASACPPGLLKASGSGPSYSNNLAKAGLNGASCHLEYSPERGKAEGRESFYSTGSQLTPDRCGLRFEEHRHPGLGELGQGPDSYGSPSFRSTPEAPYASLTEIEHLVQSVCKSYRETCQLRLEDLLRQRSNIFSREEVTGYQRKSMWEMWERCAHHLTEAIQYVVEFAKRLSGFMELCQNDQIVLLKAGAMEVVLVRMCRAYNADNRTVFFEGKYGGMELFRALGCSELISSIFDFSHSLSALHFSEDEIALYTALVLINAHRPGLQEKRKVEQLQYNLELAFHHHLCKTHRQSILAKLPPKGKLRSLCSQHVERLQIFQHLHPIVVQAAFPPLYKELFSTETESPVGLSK
Chain of human Peroxisome Proliferator-activated Receptor delta (PPARd), PPARD (gene 5467) (Q03181 whole entry, looked up): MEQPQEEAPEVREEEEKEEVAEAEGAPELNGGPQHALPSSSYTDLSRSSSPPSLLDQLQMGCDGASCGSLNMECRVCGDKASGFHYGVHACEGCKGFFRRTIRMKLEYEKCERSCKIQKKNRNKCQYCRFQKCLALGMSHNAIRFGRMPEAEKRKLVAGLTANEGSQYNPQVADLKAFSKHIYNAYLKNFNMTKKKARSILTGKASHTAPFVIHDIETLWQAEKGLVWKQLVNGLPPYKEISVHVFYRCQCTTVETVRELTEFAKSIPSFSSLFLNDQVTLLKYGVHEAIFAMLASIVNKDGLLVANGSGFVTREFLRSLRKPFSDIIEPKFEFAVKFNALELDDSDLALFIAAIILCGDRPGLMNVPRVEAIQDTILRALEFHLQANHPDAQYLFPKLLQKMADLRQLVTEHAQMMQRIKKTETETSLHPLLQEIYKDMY
Chain of E-selectin (Homo sapiens) (P16581 whole entry, looked up): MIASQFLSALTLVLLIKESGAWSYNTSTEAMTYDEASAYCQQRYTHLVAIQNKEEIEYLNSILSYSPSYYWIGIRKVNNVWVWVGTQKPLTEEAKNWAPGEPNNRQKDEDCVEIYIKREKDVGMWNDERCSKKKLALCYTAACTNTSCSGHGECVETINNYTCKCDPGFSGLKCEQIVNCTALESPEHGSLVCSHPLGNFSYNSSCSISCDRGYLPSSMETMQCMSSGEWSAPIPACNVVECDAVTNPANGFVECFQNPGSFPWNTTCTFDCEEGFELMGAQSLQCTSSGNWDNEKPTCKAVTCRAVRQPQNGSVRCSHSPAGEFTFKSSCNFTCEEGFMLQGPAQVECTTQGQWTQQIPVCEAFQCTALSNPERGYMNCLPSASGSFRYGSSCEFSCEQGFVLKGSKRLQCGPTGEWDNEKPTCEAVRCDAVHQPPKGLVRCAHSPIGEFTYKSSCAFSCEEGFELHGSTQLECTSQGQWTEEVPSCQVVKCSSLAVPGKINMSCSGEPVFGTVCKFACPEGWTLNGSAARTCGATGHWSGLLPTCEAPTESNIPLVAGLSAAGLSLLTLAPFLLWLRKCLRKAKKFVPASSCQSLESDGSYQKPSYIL
Chain of human Retinoic Acid Receptor beta (RARb), RARB (gene 5915) (P10826 whole entry, looked up, the tested form may be a part): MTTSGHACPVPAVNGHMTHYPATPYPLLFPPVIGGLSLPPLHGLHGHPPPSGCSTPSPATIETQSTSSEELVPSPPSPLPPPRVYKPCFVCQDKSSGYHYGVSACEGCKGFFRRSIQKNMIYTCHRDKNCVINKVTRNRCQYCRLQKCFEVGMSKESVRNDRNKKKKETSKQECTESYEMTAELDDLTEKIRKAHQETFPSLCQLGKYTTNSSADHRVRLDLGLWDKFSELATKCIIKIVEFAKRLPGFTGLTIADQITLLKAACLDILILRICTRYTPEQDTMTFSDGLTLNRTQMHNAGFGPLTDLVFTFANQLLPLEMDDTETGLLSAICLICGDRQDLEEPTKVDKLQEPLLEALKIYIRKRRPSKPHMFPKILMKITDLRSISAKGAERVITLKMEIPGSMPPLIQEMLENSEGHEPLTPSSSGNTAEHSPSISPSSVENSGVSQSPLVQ
Chain of Peroxisome proliferator-activated receptor gamma (Homo sapiens) (P37231 whole entry, looked up, the tested form may be a part): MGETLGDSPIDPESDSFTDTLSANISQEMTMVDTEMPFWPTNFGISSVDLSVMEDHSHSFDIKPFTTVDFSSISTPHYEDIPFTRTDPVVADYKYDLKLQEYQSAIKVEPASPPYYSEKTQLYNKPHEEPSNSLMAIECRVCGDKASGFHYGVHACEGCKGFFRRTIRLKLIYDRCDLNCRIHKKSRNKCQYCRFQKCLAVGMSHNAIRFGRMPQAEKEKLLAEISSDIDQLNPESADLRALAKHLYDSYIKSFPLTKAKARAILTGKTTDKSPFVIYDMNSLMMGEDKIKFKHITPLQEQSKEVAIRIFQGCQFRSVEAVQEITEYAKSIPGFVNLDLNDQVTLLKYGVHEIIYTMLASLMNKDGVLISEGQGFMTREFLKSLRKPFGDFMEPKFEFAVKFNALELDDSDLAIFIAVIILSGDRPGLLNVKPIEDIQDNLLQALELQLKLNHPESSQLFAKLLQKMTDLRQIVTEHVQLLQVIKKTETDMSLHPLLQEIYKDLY
Chain of Nuclear receptor subfamily 1 group I member 2 (Homo sapiens) (O75469 whole entry, looked up, the tested form may be a part): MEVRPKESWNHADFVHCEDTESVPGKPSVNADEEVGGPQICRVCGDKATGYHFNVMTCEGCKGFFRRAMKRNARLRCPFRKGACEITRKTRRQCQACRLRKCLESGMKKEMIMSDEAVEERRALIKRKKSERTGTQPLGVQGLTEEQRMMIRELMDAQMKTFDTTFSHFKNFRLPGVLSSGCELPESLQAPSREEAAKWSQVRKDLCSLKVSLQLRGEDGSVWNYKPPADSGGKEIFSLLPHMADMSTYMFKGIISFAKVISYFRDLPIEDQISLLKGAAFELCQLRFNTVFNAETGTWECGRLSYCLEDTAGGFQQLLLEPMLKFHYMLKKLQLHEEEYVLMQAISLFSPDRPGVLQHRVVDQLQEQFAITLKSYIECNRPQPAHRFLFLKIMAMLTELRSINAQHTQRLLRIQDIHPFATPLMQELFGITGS
Chain of Retinoic acid receptor RXR-alpha (Homo sapiens) (P19793 whole entry, looked up, the tested form may be a part): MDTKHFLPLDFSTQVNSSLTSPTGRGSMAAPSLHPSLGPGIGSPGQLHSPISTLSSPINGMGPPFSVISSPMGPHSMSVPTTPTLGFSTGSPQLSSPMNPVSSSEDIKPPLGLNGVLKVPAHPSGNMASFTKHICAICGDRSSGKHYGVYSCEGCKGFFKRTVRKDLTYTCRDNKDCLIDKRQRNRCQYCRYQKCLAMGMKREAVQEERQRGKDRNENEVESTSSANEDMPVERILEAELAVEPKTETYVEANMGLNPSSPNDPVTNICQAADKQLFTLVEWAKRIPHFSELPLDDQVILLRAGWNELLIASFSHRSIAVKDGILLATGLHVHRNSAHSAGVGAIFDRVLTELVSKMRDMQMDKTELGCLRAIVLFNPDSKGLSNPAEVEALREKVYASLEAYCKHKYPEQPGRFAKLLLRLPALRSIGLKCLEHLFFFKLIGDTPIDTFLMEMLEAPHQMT
Chain of human Retinoic Acid Receptor gamma (RARg), RARG (gene 5916) (P13631 whole entry, looked up, the tested form may be a part): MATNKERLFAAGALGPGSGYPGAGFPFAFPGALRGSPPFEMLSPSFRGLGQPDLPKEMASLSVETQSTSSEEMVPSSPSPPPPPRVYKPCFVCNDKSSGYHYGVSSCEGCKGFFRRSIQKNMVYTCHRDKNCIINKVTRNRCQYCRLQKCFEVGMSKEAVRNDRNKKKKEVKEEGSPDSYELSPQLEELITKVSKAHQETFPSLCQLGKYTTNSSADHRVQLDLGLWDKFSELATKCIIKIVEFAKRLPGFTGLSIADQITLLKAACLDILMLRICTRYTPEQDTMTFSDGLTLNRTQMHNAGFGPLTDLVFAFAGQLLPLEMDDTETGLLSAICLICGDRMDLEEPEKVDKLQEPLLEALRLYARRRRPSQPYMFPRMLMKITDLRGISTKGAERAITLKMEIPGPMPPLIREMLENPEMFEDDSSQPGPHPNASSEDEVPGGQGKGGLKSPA

With `CC[N+](CC)(CC)Cc1ccccc1`, the outcome in [1], in assay [2], in assay [3], in assay [4], in assay [5] and in [6] was inactive. Also, the molecule was classed as inactive in [7], in assay [8], in [9], in [10], in [11] and in assay [12]. For the same molecule, the outcome in assay [13], in assay [14], in assay [15], in [16] and in assay [17] was inactive.
Turning to `CCOC(=O)CN[C@@H](C(=O)N1CC[C@H]1C(=O)NCc1ccc(/C(N)=N/O)cc1)C1CCCCC1`, the result in assay [1], in [18], in assay [2], in assay [3], in [6] and in assay [19] was inactive. For the same molecule, the outcome in assay [8], in assay [11], in [20], in [13], in assay [14] and in [15] was inactive. The result in [16] and in assay [17] was inactive. The concentration at half-maximal activity (AC50) in [12] was 1.42 µM (active).
`CC(=O)Nc1ccc(O)cc1`: the outcome in assay [1], in assay [2], in [3], in [5], in assay [6] and in assay [10] was inactive. Also, the call in [11], in [20], in assay [13], in assay [14], in assay [15] and in [16] was inactive. Also, in assay [17], the outcome was inactive.
Regarding `O=C(O)CCC(F)(F)C(F)(F)C(F)(F)C(F)(F)C(F)(F)C(F)(F)F`, the result in [1], in [18], in assay [2], in assay [3], in assay [6] and in [7] was inactive. Also, the molecule was classed as inactive in assay [9], in assay [10], in [11], in assay [20], in assay [13] and in assay [14]. In addition, the result in assay [15], in [16] and in assay [17] was inactive. The AC50 in [19] is 73.4 µM (active); in [12] it was 51.1 µM (active).
On to `C[C@]12CC[C@@H]3c4ccc(O)cc4CC[C@H]3[C@@H]1C[C@@H](O)[C@@H]2O`, for which the outcome in assay [1], in assay [2], in assay [3], in assay [4], in assay [5] and in assay [6] was inactive. Also, the call in [19], in assay [7], in assay [10], in [11], in assay [20] and in assay [13] was inactive. Further, the outcome in [14], in assay [15], in [16] and in assay [17] was inactive.
For `O=C(O)C(F)(F)OC(F)(F)C(F)(F)OC(F)(F)C(F)(F)OC(F)(F)C(F)(F)C(F)(F)C(F)(F)F`, the AC50 in assay [1] was 45.5 µM (active) and 51.6 µM (active); in assay [18] it was 24 µM (active); in assay [3], 45.4 µM (active) and 53.1 µM (active); in assay [6], 18 µM (active) and 18.4 µM (active); in assay [19] it was 13.1 µM (active) and 19.1 µM (active); in assay [7], 16.5 µM (active) and 19.4 µM (active). Further, the AC50 in assay [12] is 13.3 µM (active) and 9.78 µM (active); in assay [13] it was 49.6 µM (active) and 49 µM (active); in assay [14], 6.32 µM (active) and 6.18 µM (active); in assay [15] it was 44.8 µM (active) and 46.6 µM (active); in assay [16], 42.4 µM (active) and 40.5 µM (active); in [17] it was 45.5 µM (active) and 50.6 µM (active). For the same molecule, the outcome in assay [18], in assay [2], in assay [4], in assay [5], in [8] and in [9] was inactive. Moreover, the call in [10], in [11] and in [20] was inactive.
